The term IC50 denotes the point on the concentration scale where inhibition reaches its midpoint.

Each structure is given as a SMILES string. Out of some 2,200 compounds screened, about 1,200 (55%) were called active. Cut-off not given; nearly all actives show IC50 up to about 92 µM. The set was probably picked from earlier hits. The list shows a part of the results.

For 99 compounds, IC50 results are on record in PubChem BioAssay AID2501 (Southern Research Specialized Biocontainment Screening …, 2010).

This experiment can be described thus: counter assay for TAg ATPase ADP read-out – biochemical, ADP-Hunter, fluorescence, counter-screen (AID 2501).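 Further: purified T antigen ATPase.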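 On inhibition: higher means more inhibition.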 Particulars: series mostly up to 100 µM. On the technique in general: A counterscreen serves to expose hits that act by an unwanted route or on another target.
Take `O=C(Cc1nnc(NC(=O)c2ccccc2)s1)N/N=C\c1ccc(O)c(O)c1`: the IC50 is 1.55 µM (active).

Regarding `NC(=O)Nc1ccc(Nc2ccccc2)cc1`, the half-inhibitory concentration (IC50) is 4.72 µM (active).

`COc1cc(C=C2C(=O)c3ccccc3C2=O)ccc1O`: the IC50 is 4.42 µM (active).

On to `O=C(O)/C=C/C(=O)Nc1ccc(Cl)cc1C(=O)c1ccccc1`, for which the IC50 entry was “inactive”.

For the compound `O=C(N/N=C/c1c[nH]c2ccccc12)c1ccc(O)c(O)c1`, the IC50 was 7.17 µM (active).

For `O=C(COC(=O)CSc1ccc([N+](=O)[O-])cc1)NCCc1ccccc1`, the IC50 entry is “inactive”.

Regarding `N#C/C(=C\c1ccc(O)c(O)c1)C(=O)N1CCc2ccccc21`, the IC50 is 9.2 µM (active).

With `NC(=O)c1ccsc1NC(=O)C1CCN(S(=O)(=O)c2cccs2)CC1`, the IC50 entry is “inactive”.

For `N#C/C(=C\c1coc2ccc(O)cc2c1=O)C(=O)Nc1nc2ccccc2s1`, the IC50 was 80.4 µM (active).

`C/C(=N\NC(=O)CCC(=O)Nc1ccc(C)c(C)c1)c1cccs1`: the IC50 result was “inactive”.

On to `Oc1ccc(/C=N/Nc2ncnc3c2ncn3Cc2ccccc2)cc1O`, for which the IC50 is 10.1 µM (active).

For the compound `COc1cc(SC#N)ccc1N=Cc1c(C)[nH]n(-c2ccc(C)cc2)c1=O`, the IC50 entry was “inactive”.

Regarding `O=c1[nH]sc2ccccc12`, the IC50 entry is “inactive”.

As for `Nc1cc(CN2C(=O)c3ccccc3C2=O)cc(Cl)c1O`, the IC50 was 4.47 µM (active).

As for `Nc1nc(-c2ccco2)cs1`, the IC50 is 10.8 µM (active).

Regarding `Cn1cccc1Cc1nnc(SCC(=O)NCC2CCCO2)n1C` (centres undefined), the IC50 result is “inactive”.

As for `N#C/C(=C\c1ccc(O)c(O)c1)C(=O)Nc1ccccc1`, the IC50 is 12.6 µM (active).

`NS(=O)(=O)c1ccc(NC(=O)COC(=O)c2ccc(Cl)nc2)cc1`: the IC50 result was “inactive”.

Consider `Cc1nnc(N/N=C/c2c(O)n(-c3cccc(C(F)(F)F)c3)c(=O)c3ccccc23)[nH]c1=O`, for which the IC50 is 8.07 µM (active).

With `Cc1cccc(/C(N)=N/OC(=O)N2c3ccccc3Sc3ccccc32)c1`, the IC50 was 79.6 µM (active).

Consider `Oc1ccc(/C=N/Nc2nccnc2Cl)cc1`, for which the IC50 is 3.29 µM (active).

Take `Cn1c(=O)c2c([nH]c(=S)n2Cc2ccc(Cl)cc2)n(C)c1=O`: the half-maximal inhibitory concentration (IC50) is 16 µM (active).

As for `O=[N+]([O-])c1cccnc1SCc1ccccc1`, the IC50 entry was “inactive”.

As for `CNC(=O)c1ccc(-c2sc3nc(N4CCOCC4)c4c(c3c2N)CCCC4)o1`, the IC50 was 14.8 µM (active).

Take `COc1ccc(NC(=O)CSc2nc(NS(=O)(=O)c3ccc(C)cc3)cc(=O)[nH]2)cc1`: the IC50 entry is “inactive”.

In the case of `CCOC(=O)c1c(C)n(C)c2ccc(OCC(O)CN(CC)CC)cc12` (centres undefined), the IC50 result was “inactive”.

Take `N=C1/C(=C\c2ccc(-c3cccc(C(=O)O)c3)o2)C(=O)N=C2SC=C(c3ccccc3)N12`: the IC50 result was “inactive”.

As to `NNC(=O)c1ccc(CN2CCCCC2)o1`, the IC50 entry was “inactive”.

On to `CN(C)CCNC(=O)C(=O)Nc1ccc2c(c1)N(S(=O)(=O)c1cccs1)CCC2`, for which the IC50 result is “inactive”.

For the compound `O=C1NC(=S)S/C1=C\c1ccc(SCc2ccccc2)o1`, the IC50 entry is “inactive”.

Regarding `Nc1ccc(Sc2ccccc2CC(=O)O)cc1`, the IC50 is 16.9 µM (active).

Regarding `COc1cc(/C=N/NC(=O)CCc2c(C)n[nH]c2C)ccc1O`, the IC50 is 4.69 µM (active).

Consider `Cc1ccc(NC(=O)CCSc2nnc(Cc3ccccc3)o2)cc1`, for which the IC50 entry is “inactive”.

As to `COc1ccc(N2CCC(CNC(=S)Nc3ccc(C)cc3C)C2)cc1` (centres undefined), the IC50 was 10.7 µM (active).

With `Cc1[nH]n(-c2ccccc2)c(=S)c1C=Nc1ccc([N+](=O)[O-])cc1`, the IC50 is 48 µM (active).

Take `COc1cc(/C=N/NC(=O)CNc2n[nH]c(=O)[nH]c2=O)ccc1O`: the IC50 is 2.93 µM (active).

Regarding `O=C1c2ccccc2C(=O)N1CCc1c[nH]c2ccc(O)cc12`, the IC50 was 7.26 µM (active).

As to `CN=C1S/C(=C\c2ccc(O)c(OC)c2)C(=O)N1C`, the half-maximal inhibitory concentration (IC50) was 4.35 µM (active).

As to `C/C=C/c1cc(CN2CCN(c3ccc(OC)cc3)CC2)c(O)c(OC)c1`, the IC50 was 32.1 µM (active).

With `Oc1ccc(N2CCN(C(=S)NCCc3ccccc3)CC2)cc1`, the IC50 was 3.15 µM (active).

`CCCCNC(=O)c1onc(CCl)c1C(=O)OC`: the IC50 entry was “inactive”.

For the compound `CCOC(CNC(=O)C1CCN(S(=O)(=O)c2ccc3nc4c(c(C(=O)O)c3c2)CCCCC4)CC1)OCC`, the IC50 result is “inactive”.

With `CN=c1scc(C)n1/N=C/c1ccc(O)cc1O`, the IC50 was 3.58 µM (active).

For the compound `Cc1ccc(C2=NOC(=O)/C2=C\c2ccccc2)cc1`, the IC50 result was “inactive”.

Take `COc1cccc(C2C([N+](=O)[O-])=C(N)Oc3cc(C)oc(=O)c32)c1` (centres undefined): the IC50 result is “inactive”.

For the compound `Cc1cccc(-n2c3nc(=O)[nH]c(=O)c-3cc3cc([N+](=O)[O-])ccc32)c1`, the IC50 result was “inactive”.

Turning to `CN(C)c1ccc(NC(=O)c2ccc3nc[nH]c3c2)cc1`, the IC50 was 3.67 µM (active).

On to `CC(=O)Nc1ccc(N2CCCCC2)cc1`, for which the IC50 is 12.1 µM (active).

Turning to `CCOc1cc(/C=C2\NC(=S)N(c3c(C)n(C)n(-c4ccccc4)c3=O)C2=O)ccc1O`, the concentration for half-maximal inhibition (IC50) is 3.07 µM (active).

In the case of `CN(C)c1ccc(NC(=O)c2ccc(N3CCOCC3)nc2)cc1`, the IC50 was 3.34 µM (active).

In the case of `Cc1ccccc1C(=O)Nc1nnc(CC(=O)N/N=C/c2cn(Cc3ccccc3)c3ccccc23)s1`, the IC50 result is “inactive”.

With `Cc1coc2c(O)cc3c(c12)OC1(N2CCCCC2)C(=O)NCCCC31` (centres undefined), the IC50 entry was “inactive”.

On to `O=C(CCn1cnc2ccccc21)N/N=C/c1ccc(O)cc1`, for which the IC50 is 7.9 µM (active).

On to `Oc1ccc(-c2nc3cnccn3c2Nc2ccc3c(c2)OCCO3)cc1`, for which the IC50 is 3.53 µM (active).

With `CC(/C=N/n1c(-c2ccncc2)n[nH]c1=S)=C\c1ccco1`, the IC50 is 44.3 µM (active).

In the case of `O=C(O)CC1S/C(=N/N=C/C2CC=CCC2)NC1=O` (centres undefined), the IC50 result was “inactive”.

With `O=[N+]([O-])/C=C\c1ccc(N2CCOCC2)cc1`, the IC50 entry was “inactive”.

Take `COc1cccc(C=Nc2ccc(N3CCOCC3)cc2)c1O`: the IC50 is 5.29 µM (active).

For the compound `COc1cc(SC#N)ccc1N=Cc1c(C)[nH]n(-c2ccc(C)cc2C)c1=O`, the IC50 entry was “inactive”.

As to `O=C1CCCC(O)=C1C=Nc1ccc(O)cc1`, the IC50 is 4.6 µM (active).

For `C=CCn1c(=S)[nH]c2scc(-c3ccco3)c2c1=O`, the IC50 is 26.9 µM (active).

Regarding `CN(C)c1ccc(-c2nc3cnccn3c2Nc2ccc3c(c2)OCCO3)cc1`, the IC50 was 11.3 µM (active).

For the compound `OCCC1CN(Cc2cccn2-c2ncccn2)CCN1CCc1ccccc1` (centres undefined), the IC50 result is “inactive”.

Consider `O=C(O)c1ccccc1NS(=O)(=O)c1cccc(-n2sc3ccccc3c2=O)c1`, for which the IC50 was 9.24 µM (active).

On to `COC(=O)c1ccccc1-n1c(C)nc(=O)c(-c2ccccc2)c1C`, for which the IC50 result was “inactive”.

In the case of `Oc1ccc(/C=N/Nc2ccc(C(F)(F)F)cn2)cc1O`, the IC50 was 5.59 µM (active).

With `Nc1c(C=C2C=CC(=O)C=C2)c(=O)nc2sc(CC(=O)N3CCCCC3)nn12`, the IC50 is 12.5 µM (active).

Consider `O=C(/C=C/c1ccco1)Nc1cccc(C(=O)Nc2ccccc2C(=O)O)c1`, for which the IC50 entry is “inactive”.

Regarding `CCCCn1c(N)c(N(CCOC)C(=O)c2cccc(S(=O)(=O)N(C)c3ccccc3)c2)c(=O)[nH]c1=O`, the IC50 result was “inactive”.

In the case of `COc1cc(OC)cc(C(=O)NCC(=O)N2CCN(c3ccc(O)cc3)CC2)c1`, the IC50 was 8.71 µM (active).

As to `COCCN(C(=O)COC(=O)c1cc2c(s1)CCC2)c1c(N)n(Cc2ccccc2)c(=O)[nH]c1=O`, the IC50 result is “inactive”.

Turning to `Cc1ccc(Cn2c(=S)[nH]c3ccc(N4CCOCC4)cc3c2=O)o1`, the IC50 result was “inactive”.

As for `Cc1cc(C)nc(Nc2ccc(O)cc2)n1`, the IC50 was 3.35 µM (active).

Take `O=C(O)c1ccccc1C(=O)NC1=NN(c2ccccc2)CC1`: the IC50 was 12.1 µM (active).

`C=CCOc1ccc(C2NC(=S)NC(c3ccccc3)=C2C(C)=O)cc1OC` (centres undefined): the IC50 result is “inactive”.

For the compound `O=c1cc(-c2ccc(Br)cc2)[nH][nH]1`, the IC50 was 12.3 µM (active).

Regarding `Oc1cccc(/C=N/NC(=S)Nc2cccnc2)c1O`, the half-maximal inhibitory concentration (IC50) is 8.21 µM (active).

`C/C(CC(=O)Nc1ccc(N(C)C)cc1)=N\NC(=O)c1ccc(Cl)cc1Cl`: the IC50 is 3.99 µM (active).

On to `COc1ccc(N=Cc2c(O)cc(C)oc2=O)cc1`, for which the half-inhibitory concentration (IC50) was 6.29 µM (active).

Regarding `Cc1ccc(C)c(S(=O)(=O)Nc2ccc(O)cc2)c1`, the IC50 was 6.11 µM (active).

Regarding `Cc1nn(-c2ccccc2)c2[nH]c(=O)c(CNc3ccc(N4CCOCC4)cc3)cc12`, the IC50 is 3.77 µM (active).

Regarding `CCCCCCN=C(C)c1ccccc1O`, the IC50 result is “inactive”.

Regarding `COc1cc(/C=N/NS(=O)(=O)c2ccc(Br)cc2)ccc1O`, the IC50 is 14.6 µM (active).

With `O=C(c1cccc(-c2ccc(O)cc2)c1)N1CCOCC1`, the IC50 was 4.07 µM (active).

As for `CCN(CC)c1ccc(NC(=O)c2cc3c(OC)cccc3[nH]2)cc1`, the IC50 entry was “inactive”.

In the case of `O=c1[nH]c2ccc(NCc3ccc(F)cc3)cc2[nH]1`, the IC50 is 5.43 µM (active).

With `CC1(C)CC(=O)C(C=Nc2ccc(O)cc2)=C(O)C1`, the IC50 was 2.78 µM (active).

Consider `CCn1c(SCC(=O)c2ccc(O)c(O)c2)nnc1-c1ccc(C)cc1`, for which the IC50 is 6.52 µM (active).

As for `Nc1ccccc1-c1nc2ccccc2s1`, the IC50 result was “inactive”.

In the case of `O=S(=O)(Nc1cc(Sc2cccc3cccnc23)c(O)c2ccccc12)c1ccc(F)cc1`, the IC50 result is “inactive”.

`O=C(O)c1ccc(NS(=O)(=O)c2ccc3c(c2)C2C=CCC2C(c2ccccc2F)N3)cc1` (centres undefined): the IC50 entry was “inactive”.

Consider `CCOc1ccc(NCc2cccn2-c2nnc(N3CCC(C(=O)NCCCN4CCCCC4CC)CC3)s2)cc1` (centres undefined), for which the IC50 was 5.76 µM (active).

With `COc1ccc(NC2CCCN(C(=O)CCn3cccn3)C2)cc1` (centres undefined), the IC50 is 5.33 µM (active).

As to `COc1ccc(NC2CCCN(C(=O)c3c(C)noc3C)C2)cc1` (centres undefined), the IC50 is 6.38 µM (active).

Take `COc1ccc(CCN(C)Cc2nc(Cc3ccc(OC)c(OC)c3)no2)cc1OC`: the IC50 entry was “inactive”.

For the compound `CCOc1cc(/C=N/NC(=O)CCn2nnc3ccccc32)ccc1O`, the IC50 was 3.32 µM (active).

For the compound `COc1ccc(-c2c(C)n([O-])c3c([n+]2=O)CCCCC3)cc1OC`, the IC50 result is “inactive”.

Consider `Cc1ccsc1/C=C1/C(=O)NN(c2ccccc2)C1=O`, for which the half-maximal inhibitory concentration (IC50) is 1.75 µM (active).

In the case of `O=c1ccc2cc(O)c(O)cc2o1`, the IC50 was 11.3 µM (active).
